In PubChem BioAssay AID624377 (The Scripps Research Institute Molecular Screening Center, 2012):
Out of some 360,000 compounds screened, about 680 (0.19%) were called active. No stated cut-off is given here; in the data, active means inhibition above about 25%; inactive means the rest. Shown is part of a subset that was picked to be rich in actives.

Each molecule was assayed against Arf-GAP with SH3 domain, ANK repeat and PH domain-containing protein 1 (Homo sapiens) (UniProt Q9ULH1) (assay: inhibitors of human ASAP1 ArfGAP activity, primary screen, biochemical, fluorescence polarization (AID 624377;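 further: 0% = vehicle with enzyme and substrate and 100% = no enzyme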)). Conditions: ASAP1-stimulated ARF1 GTP hydrolysis, GDP FP detection; at 16.5 µM; active compounds read high.
Sequence of Arf-GAP with SH3 domain, ANK repeat and PH domain-containing protein 1 (Homo sapiens) (Q9ULH1 325-724 limits assumed): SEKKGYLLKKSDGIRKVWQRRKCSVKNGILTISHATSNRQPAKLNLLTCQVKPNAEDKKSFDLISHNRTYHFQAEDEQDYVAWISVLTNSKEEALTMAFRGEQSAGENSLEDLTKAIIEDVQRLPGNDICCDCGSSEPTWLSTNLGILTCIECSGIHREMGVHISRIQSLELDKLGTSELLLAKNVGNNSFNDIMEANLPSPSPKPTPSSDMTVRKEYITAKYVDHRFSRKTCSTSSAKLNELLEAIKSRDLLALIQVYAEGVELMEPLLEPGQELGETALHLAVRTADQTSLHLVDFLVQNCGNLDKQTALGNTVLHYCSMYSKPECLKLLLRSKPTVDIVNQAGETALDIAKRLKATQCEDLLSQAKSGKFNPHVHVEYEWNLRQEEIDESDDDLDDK

inhibition, active:
N#Cc1cc([N+](=O)[O-])ccc1Oc1cccc(/C=N/NC(=O)c2ccc(Cl)cc2)c1 25.2%
CC(=O)Nc1cc(-c2ccc(N3CCN(C)CC3)cc2)cn2c(-c3cccc(C(=O)N(C)C)c3)cnc12 40.6%
CCN(CC)c1ccc2cc(C(N)=O)/c(=N\NC(=O)c3ccncc3)oc2c1 26.4%
COc1ccc(/C=N/Nc2ncnc3sc4c(c23)CCCC4)cc1O 27.3%
COC(=O)c1ccc(NCC(=O)c2ccccc2)cc1 24.7%

inhibition, inactive:
Cc1cc(OC(=O)NCCc2ccc(F)cc2)ccc1F -5.01%
CCOC(=O)C1=C(C(=O)OCC)C2N(Cc3ccc(C#N)cc3)c3ccccc3[C@@]23C[C@@H](C(=O)OC)N(S(=O)(=O)c2ccc(F)cc2)C3=N1 (stereo partly specified) 12.3%
COC(=O)[C@]12C[C@H](CC(=O)NCc3ccccc3)C(=O)N(CCC3=CCCCC3)C1=C[C@H](C(C)(C)C)O[C@@H]2C -6.37%
COC(=O)[C@]12C[C@H](CC(=O)NCc3ccc(C)o3)C(=O)N(CCC3=CCCCC3)C1=C[C@H](C(C)(C)C)O[C@@H]2C -6.9%
CN(CCO)c1ccc(/C=N/Nc2nncc3ccccc23)cc1 4.89%
Cc1ccc2nc(SCC(=O)Nc3cccc4ccccc34)nc(=O)n2c1 16.5%
CCOc1cc(/C=N/NC(=O)c2ccncc2)cc(Br)c1O -12.7%
Nc1ncnc2c1ncn2C1OC(CO)CC1O (stereo unspecified) 3.34%
Cc1ccc2nc(CN(C)C(=O)[C@@H](Cc3ccccc3)NC(=O)[C@H]3O[C@@H](n4ccc(=O)[nH]c4=O)[C@H](O)[C@@H]3O)[nH]c2c1 -16.7%
O=S1(=O)c2c(cccc2N2CCCC2)O[C@H](COCc2ccccc2)CN1C1CC1 -12.9%
CCCCOCC1CN(CCCC)S(=O)(=O)c2c(Oc3ccc(F)cc3)cccc2O1 (stereo unspecified) -4.17%
COc1ccc(-c2cc(NC=O)c3ncc(-c4cccc(C(=O)N(C)C)c4)n3c2)c(OC)c1 -1.85%
CC1(C)OC(=O)C2=C(CC(CCc3ccccc3)OC2c2ccc(Cl)cc2)O1 (stereo unspecified) 0.87%
C=CCN=C1NC(c2ccccc2)C(C(=O)OC)=C(C)N1Cc1ccc(C(F)(F)F)cc1 (stereo unspecified) 9.79%
CCn1c2ccccc2c2cc(NC(=O)COC(=O)c3cc(S(=O)(=O)N4CCCCC4)ccc3Cl)ccc21 0.3%
COC(=O)C1=C(C)N(Cc2ccc(C(F)(F)F)cc2)C(=NCc2ccc(C(F)(F)F)cc2)NC1c1cccc(Cl)c1 (stereo unspecified) 1.4%
CCOC(=O)CNC(=O)N(C)[C@H]1C[C@H]2c3[nH]c4c(-c5ccc6c(c5)OCO6)cccc4c3CCN2C(=O)[C@H]1[C@H](C)O -4.88%
COC(=O)Cc1nnn2c1[C@H](C)[C@H](c1ccccc1Br)OCC2 -9.73%
CCOC(=O)C1CSCCS(=O)(=O)N1Cc1ccc(Cl)cc1 (stereo unspecified) 1.02%
COC(=O)C1=C(C)N(Cc2cccc(C(F)(F)F)c2)C(=NCc2ccccc2)NC1c1ccccc1C(F)(F)F (stereo unspecified) 11.8%
O=C1C(Cl)=C(Oc2ccccc2)C(=O)c2ccccc21 -0.42%
Brc1ccc(COCCc2cn(Cc3ccccc3)c3ccccc23)cc1 -1.81%
COc1ccccc1-c1ccc([C@@H]2C[C@H]3[C@H](CON3C)CN2S(=O)(=O)c2cc(Cl)cc(Cl)c2)cc1 -15.3%
C=CC1=CCN(S(=O)(=O)C(C)(C)C)[C@@H]1CCO -14.4%
CC(=NNC(N)=O)c1ccc(Cl)c(-n2cccc2)c1 7.66%
COC(=O)C1=C(C)N(Cc2cccc(C(F)(F)F)c2)C(=NCc2cccc(C(F)(F)F)c2)NC1c1ccccc1C(F)(F)F (stereo unspecified) 4.19%
COC(=O)c1cc2c(c3c4cc(F)ccc4n(S(=O)(=O)c4ccccc4)c13)C(=O)N(Cc1ccccc1OC)C2 -0.6%
COc1ccc(S(=O)(=O)Nc2ccc3c(c2)C(=O)N([C@H](C)CO)C[C@H](C)[C@@H](CN(C)C)OCCCC[C@H](C)O3)cc1 -2.07%
O=C(NCc1ccccc1)[C@H]1CCCN1C(=O)[C@H]1CCCN1C(=O)c1cc(F)cc(F)c1 5.35%
O=C(Nc1c(Cl)c(C2CC2)nn1-c1ccccc1)C(Cl)(Cl)Cl 6.91%
Nc1ncnc2c1ncn2[C@@H]1O[C@H](C(=O)N[C@@H](CCc2ccccc2)C(=O)NCC(=O)N2CCOCC2)[C@@H](O)[C@H]1O -8.44%
Cc1noc(C)c1NC(=O)Nc1ccc2c(c1)C(=O)N([C@H](C)CO)C[C@H](C)[C@H](CN(C)Cc1ccncc1)OCCCC[C@@H](C)O2 3.29%
CC(C)[C@H]1COCCS(=O)(=O)N1Cc1ccccc1-c1cccc2c1sc1ccccc12 -8.72%
COc1ccc(CCNC(=O)c2ccc3c(c2)NC(=O)C(N2CCOCC2)S3)cc1OC (stereo unspecified) -5.91%
C[C@H]1[C@H](c2ccccc2)Oc2cc(Br)ccc2S(=O)(=O)N1Cc1cccc(F)c1 -15.2%
COc1cccc(NC(=O)N(C)C[C@@H]2OCc3cn(nn3)CCCC(=O)N([C@@H](C)CO)C[C@H]2C)c1 -14.2%
CCN1CCCC1CNC(=O)c1ccc2c(c1)NC(=O)/C(=C\c1ccccc1F)S2 (stereo unspecified) -12.3%
Cc1ccc(NC(=O)N2c3ccccc3SC2c2ccco2)c(C)c1 (stereo unspecified) 0.24%
O=C(NCc1ccccc1)[C@H]1CCCN1C(=O)[C@@H]1CCCN1C(=O)c1ccc(Cl)cc1Cl -1.03%
CN[C@H]1C[C@H]2c3[nH]c4c(-c5ccccc5)cccc4c3CCN2C(=O)[C@H]1[C@H](C)O -4.1%
O=C(NS(=O)(=O)c1cccs1)[C@H]1O[C@@H](n2ccc(=O)[nH]c2=O)[C@H](O)[C@@H]1O -0.42%
O=C(NN=Cc1ccco1)C(=O)Nc1ccc(Cl)c([N+](=O)[O-])c1 3.05%
O=S(=O)(c1cccs1)N1CCCc2nc(-c3ccc(Br)cc3)ccc21 0.45%
COc1ccc(SSc2ccc(OC)cc2C(=O)O)c(C(=O)O)c1 -8.33%
COC(=O)Cc1nnn2c1[C@H](C)[C@H](c1ccccc1[N+](=O)[O-])OCC2 5.28%
CC[C@H](NC(=O)[C@H](Cc1ccccc1)NC(=O)[C@H]1O[C@@H](n2cnc3c(=O)[nH]c(N)nc32)[C@H](O)[C@@H]1O)c1ccccc1 3.49%
COc1ccc(C2=CN(Cc3ccccc3)C(c3ccc(OC)cc3)CC2=O)cc1 (stereo unspecified) 12.3%
COC(=O)[C@]12C[C@H](CC(=O)NCCCCc3ccccc3)C(=O)N(Cc3ccc4c(c3)OCO4)C1=C[C@H](C(C)(C)C)O[C@@H]2C -6.7%
COCc1[nH]nc2c1C(c1ccccc1)N(c1ccccc1)C2=O (stereo unspecified) -1.83%
CN1C(=O)C2CC(O)C(SC3CC4C(=O)N(C)C(=O)C4CC3O)CC2C1=O (stereo unspecified) -4.75%
COC(=O)c1cc2c(c3c4ccccc4n(S(=O)(=O)c4cccc(C)c4)c13)C(=O)N(Cc1ccccc1)C2 -7.05%
O=S(=O)(NCc1ccccc1)c1ccc(S(=O)(=O)N2CCCC2)cc1 16.8%
COC(=O)c1c(-c2ccc(OC)cc2)c2c(c3c4ccccc4n(S(=O)(=O)c4ccc(C)cc4)c13)C(=O)N(C)C2 5.81%
COC(=O)[C@H](CC(C)C)NS(=O)(=O)c1c(F)cccc1F 0.11%
O=CNc1cc(-c2ccc(C(=O)N3CCOCC3)cc2)cn2c(-c3ccc(F)cc3)cnc12 7.38%
CC(C)(C)C(c1nc2ccccc2[nH]1)n1c(Cc2csc3ccccc23)nc2ccccc21 (stereo unspecified) 0.61%
O=C1[C@@H](c2ccccc2)[C@@H](c2ccccc2)N1c1ccccc1 -13%
CC(=NNC(=O)c1ccncc1)c1ccc(Cl)c(Cl)c1 -23.7%
OC(CCl)CCl 12.1%
COc1cccc(-c2cc(CNC(=O)[C@@H](Cc3ccccc3)NC(=O)[C@H]3O[C@@H](n4cnc(C(N)=O)n4)[C@H](O)[C@@H]3O)no2)c1 0.63%
COC(=O)C1=C(C)NC(=O)/C1=C/c1ccc(CNS(=O)(=O)c2ccc(C)cc2)o1 -2.9%
COc1ccc(-c2ccc3c(n2)CCCN3S(=O)(=O)c2ccc(C)cc2)cc1 -10.4%
CC(=O)C1=C(C)N(Cc2ccccc2)C(=S)NC1c1cccc(Br)c1 (stereo unspecified) -2.66%
Nc1[nH]c(C(=O)c2ccc(Br)cc2)c(-c2ccc3c(c2)OCO3)c1C(=O)NCCc1c[nH]c2ccccc12 9.33%
C=CCC[C@H](CCCCC)OC(=O)/C=C/[C@H](O)[C@@H](O)C[C@@H](O)CC=C 5.11%
OC(c1ccccc1)(c1ccccc1)C1CCN(CCCOc2ccc(-c3ccsc3)cc2)CC1 13.7%
Cc1ccc2nc(-c3ccc(CN4CCC(n5cc(-c6ccccc6)[nH]c5=O)CC4)cc3)c(-c3ccccc3)nc2c1 9.24%
Cc1ccc2nc(SCC(=O)N3CCN(c4ccccc4)CC3)nc(=O)n2c1 14.1%
CN1C(=O)C(Br)(Br)CC1c1cccnc1 (stereo unspecified) 2.71%
Nc1nc2c(ncn2[C@@H]2O[C@H](C(=O)N[C@H](Cc3ccccc3)C(=O)NCC3CCCCC3)[C@@H](O)[C@H]2O)c(=O)[nH]1 5.87%
OCCNCCOc1ccc(Cl)c(Cl)c1 -8.06%
